Screening results (PubChem BioAssay)
This is a sample that favours compounds with a hit; in the whole collection about 3.5% have one here.
FBW7 act = activators of human E3 ligase FBW7. normalized activity (activation), % at 26.1 µM. AlphaScreen FBW7–phospho-cyclin E peptide binding, activator screen. Q969H0. AID 1259310. actives 0.13% (n = 650,000); in the data active = normalized activity above about 1.9%;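 also: purified mutant Fbw7 with reduced substrate affinity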
GPR151 ag = human GPR151 activation; Q8TDV0; PathHunter beta-arrestin GPR151 cells, luminescence; activation, % at 11.2 µM; actives 1% (n = 650,000); in the data active = activation above about 4.9%
Target sequence (Q8TDV0 whole entry, looked up): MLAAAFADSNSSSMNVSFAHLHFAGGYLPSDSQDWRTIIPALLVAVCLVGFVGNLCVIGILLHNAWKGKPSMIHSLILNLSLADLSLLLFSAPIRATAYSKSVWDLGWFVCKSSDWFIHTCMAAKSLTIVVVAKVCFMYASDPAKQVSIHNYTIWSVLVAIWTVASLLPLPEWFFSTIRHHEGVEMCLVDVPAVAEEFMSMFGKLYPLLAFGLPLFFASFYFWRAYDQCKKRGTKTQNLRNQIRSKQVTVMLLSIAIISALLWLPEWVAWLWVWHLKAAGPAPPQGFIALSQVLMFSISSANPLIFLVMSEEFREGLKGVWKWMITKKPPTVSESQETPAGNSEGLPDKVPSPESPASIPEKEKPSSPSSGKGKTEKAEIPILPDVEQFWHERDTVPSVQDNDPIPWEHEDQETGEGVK
MITF primary = inhibitors of human MITF. AlphaScreen MITF homodimerization, bead proximity signal. inhibition, % at 2.6 µM. actives 0.91% (n = 650,000). AID 1259374; in the data active = inhibition above about 50%
TEAD-YAP inh = TEAD-YAP interaction inhibition | actives 1.4% (n = 640,000) | inhibition, % at 9.12 µM | HEK-TIYL cells, TEAD-Gal4/YAP UAS-luciferase luminescence; in the data active = inhibition above about 32%
MITF confirm = human MITF inhibition, confirmation | shares compounds with MITF primary | AlphaScreen MITF homodimerization, biotin/His-MITF beads | inhibition, % at 2.6 µM | actives 16% (n = 4,700);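 active = inhibition above a cutoff derived from the DMSO control wells, cut at about 28% in these data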;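 also: inhibitors lower the bead chemiluminescence by keeping MITF from dimerizing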
AlphaScreen DR = optically interferes with AlphaScreen signal in dose response. actives 6% (n = 480). shares compounds with MITF primary. AlphaScreen optical interference counterscreen, cell-free. IC50, µM. AID 1259373; call rule not given here
AS interf ctr = optically interferes with AlphaScreen signal; shares compounds with MITF primary; LysRS AlphaScreen counterscreen, signal interference, triplicate; inhibition, % at 2.6 µM; actives 7.6% (n = 4,700); AID 1259376;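 active = inhibition above a cutoff derived from the DMSO control wells, cut at about 30% in these data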
Each line names hits and unclear results; the compound was inactive in the other large screens (follow-up assays come after a bar, where shown).

c1cc(-c2cncc(N3CCOCC3)c2)nc(Nc2ccc(-n3cncn3)cc2)n1	none
O=C1OC(c2ccc(Cl)cc2)=N/C1=C\c1ccc(OCc2ccccc2)cc1	none
COc1cc(N2CCOCC2)ccc1Nc1cc(NC(C)(C)c2ccccc2)c(C(F)(F)F)cn1	MITF primary 57.9 | MITF confirm 44.2 | AlphaScreen DR inactive | AS interf ctr inactive
O=[N+]([O-])c1cccc(N(CC2CO2)S(=O)(=O)c2ccccc2)c1 (configuration not stated)	MITF primary 51 | MITF confirm inactive | AS interf ctr inactive
COc1cc2nc(CN(C)Cc3nccs3)nc(N)c2cc1OC	MITF primary 73 | MITF confirm 48 | AS interf ctr 100
Cc1cccc(NC(=O)CSc2ccc(-c3ccccn3)nn2)c1	MITF primary 57 | MITF confirm 76 | AS interf ctr 99
COc1ccc(S(=O)(=O)N2CCC(N3CCC(C)CC3)CC2)cc1	MITF primary 55 | MITF confirm 34 | AlphaScreen DR inactive | AS interf ctr inactive
Cc1cc(NCc2nc3ccccc3[nH]2)nc(-c2ccccc2)n1	none
COc1ccc(OCC(=O)OCC(=O)COC(=O)COc2ccc(OC)cc2)cc1	MITF primary 77 | MITF confirm inactive | AS interf ctr inactive
O=C(Nc1scc(-c2ccc(-c3ccccc3)cc2)c1C(=O)O)c1ccccc1Cl	none
CCN(CC)C(=O)CS(=O)(=O)c1cn(CC(=O)N(C(C)C)C(C)C)c2ccccc12	none
CC1CCN(Cc2c(F)cccc2F)CC1	MITF primary 62.7 | MITF confirm inactive | AS interf ctr inactive
COc1ccc(OC)c(NC(=O)CN(C)CC(=O)Nc2ccccc2Br)c1	MITF primary 74 | MITF confirm inactive | AS interf ctr inactive
COc1ccc(CN(C)CCc2ccccn2)cc1	MITF primary 83 | MITF confirm inactive | AS interf ctr inactive
Cc1cccc(NC2=C(C(=O)c3ccc(Cl)cc3)C(c3ccc(F)cc3)N(CCCCCC(=O)O)C2=O)c1 (configuration not stated)	MITF primary 79.4 | MITF confirm inactive | AS interf ctr inactive
COc1cc(C(=O)Nc2nnc(Cc3ccccc3)s2)cc(OC)c1OC	none
O=C1C(=O)N(Cc2cccnc2)C(c2ccc(Cl)cc2Cl)/C1=C(/O)c1ccccc1 (configuration not stated)	none
CCCCN(CC)C(=O)NCc1noc2ccccc12	none
COc1ccccc1CN1CCN(C/C=C/c2ccccc2)CC1	MITF primary 69 | MITF confirm inactive | AS interf ctr inactive
CNCCOc1ccc(C(C)(C)c2ccccc2)cc1	MITF primary 51.6 | MITF confirm inactive | AS interf ctr inactive
COc1cc(C(=O)N2CCN(Cc3ccncc3)CC2)cc(OC)c1OC	MITF primary 76 | MITF confirm inactive | AS interf ctr inactive
CCC(C)NCCCOc1ccc(Br)cc1C (configuration not stated)	MITF primary 57 | MITF confirm inactive | AS interf ctr inactive
CN1CCN(CCCOc2ccc(OCc3ccccc3)cc2)CC1	MITF primary 58.9 | MITF confirm inactive | AS interf ctr inactive
C(=N\Nc1nncc2ccccc12)/c1ccccn1	MITF primary 82, TEAD-YAP inh 78 | MITF confirm inactive | AS interf ctr inactive
O=C(c1cccnc1)N1CCN(Cc2ccc(Br)cc2)CC1	MITF primary 69 | MITF confirm inactive | AS interf ctr inactive
O=C(CSCC(=O)c1ccc(F)cc1)Nc1ccc2ccccc2c1	none
CCOC(=O)c1sc2nc(SCC(=O)N(C)Cc3ccccc3)n(CCc3ccccc3)c(=O)c2c1C	none
COc1ccccc1CN1CCN(Cc2ccc(C(F)(F)F)cc2)CC1	MITF primary 60.4 | MITF confirm inactive | AS interf ctr inactive
Cc1c(C(=O)N/N=C/c2cccc(OC(=O)N3CCOCC3)c2)nnn1-c1nonc1N	none
Cc1ccc(C(C)(C)C)c(OCCN2CCN(C)CC2)c1	MITF primary 77.0 | MITF confirm inactive | AS interf ctr inactive
O=C1CCCc2nn(-c3ccccc3)c(-c3ccc(Br)cc3)c21	none
Clc1ccc(OCc2nc(-c3cccnc3)no2)c(Br)c1	none
CC1=C(C(=O)Nc2ccc(C)cc2C)C(c2cccc(Cl)c2)NC(=S)N1 (configuration not stated)	MITF primary 73 | MITF confirm inactive | AS interf ctr inactive
CCNc1nc(NCC)n2c(SCC(=O)c3ccc(OC)cc3)nnc2n1	none
COc1ccc(-c2noc(CSc3nnc(-c4ccccc4)n3C)n2)cc1OC	none
O=C(O)c1ccc(-n2cccc2)cc1Cl	MITF primary 79.2 | MITF confirm 74.9 | AlphaScreen DR inactive | AS interf ctr inactive
COc1ccccc1COCC(O)CNCCCN1CCOCC1 (configuration not stated)	MITF primary 62 | MITF confirm inactive | AS interf ctr inactive
Cc1cc(C)nc(SCC(=O)OC2CC(C)CCC2C(C)C)n1 (configuration not stated)	none
O=c1c2cc3c(=O)n(-c4ccc(O)cc4)c(=O)c3cc2c(=O)n1-c1ccc(O)cc1	none
Cc1cc(N/N=C\c2ccccc2)nc(-c2ccccc2O)n1	none
O=C1c2c(sc3c2CCCC3)NC2(C(=O)N(Cc3c(Cl)cccc3Cl)c3ccccc32)N1CCc1ccccc1 (configuration not stated)	none
COc1ccc(OC)c(CN2CCC(N3CCCC(C)C3)CC2)c1 (configuration not stated)	MITF primary 50.7 | MITF confirm inactive | AS interf ctr inactive
CCNc1nc(Nc2ccc3c(c2)OCO3)c2ncn(C(C)C)c2n1	none
CCCc1nc2ccccc2c(NC(=O)CN2CCCC2)c1CC	MITF primary 81.3 | MITF confirm inactive | AS interf ctr inactive
CN(C)c1ccc(C(c2cc(C(C)(C)C)c(O)c(C(C)(C)C)c2)N2CCCCC2)cc1 (configuration not stated)	none
COc1ccc2c(c1)CC(C(=O)Nc1ccc(-c3cn[nH]c3)cc1OCCN1CCCC1=O)CO2 (configuration not stated)	none
c1ccc(-c2nc(-c3ccncc3)cc(N3CCCCC3)n2)cc1	none
O=[N+]([O-])c1cc(CN2CCOCC2)c2cccnc2c1O	MITF primary 106 | MITF confirm 107 | AS interf ctr 99
CC(=O)N/C(=C\c1ccccc1)C(=O)OCC(=O)OC(C)(C)C	MITF primary 54 | MITF confirm inactive | AS interf ctr inactive
FC(F)(F)c1cccc(NCc2cn3ccccc3n2)c1	none
NS(=O)(=O)c1ccc(CCNC(=O)CSc2nc(NCc3ccc(Cl)cc3)c3ccccc3n2)cc1	none
CCOc1ccc(CN2CCN(Cc3cccnc3)CC2)cc1	MITF primary 55 | MITF confirm 35 | AlphaScreen DR inactive | AS interf ctr inactive
CC(NS(=O)(=O)c1cc(Cl)ccc1Cl)C(=O)NC1CCCCC1 (configuration not stated)	MITF primary 57.5 | MITF confirm inactive | AS interf ctr inactive
